These results are taken from PubChem BioAssay (Tox21).

Assay [1] can be described thus: qHTS RealTime-Glo MT Cell Viability Assay in HEK293 cells - 0 hour (AID 1224880). Note: top concentration of the series differs between compounds; nearly all actives have a fitted effect of over 45% in size. Put shortly:
(§1)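 Kinetic, non-lysing viability readout. Seed HEK293 (600/well) with reagent, incubate 5 h at 37 C/5% CO2, pin 23 nL compound in DMSO, incubate at 37 C, read luminescence at 0, 8, 16, 24, 32, 40 h.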

Assay [2] is described as follows: A CellTox Green Cytotoxicity Assay to monitor cytotoxicity in HEK293 cells - 32 hour (AID 1224881). Note: nearly all actives have a fitted effect of over 40% in size. Put shortly: (§2)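 Real-time, in one plate: 600 HEK293 cells/well with dead-cell DNA dye, pinned compound after 5 h, 37 C incubation over 40 h; viable cells give no appreciable fluorescence.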
Assay [3] can be described thus: A CellTox Green Cytotoxicity Assay to monitor cytotoxicity in HepG2 cells - 0 hour (AID 1224882). Note: nearly all actives have a fitted effect of over 35% in size. Put shortly: (§3)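 Cytotoxicity was tracked as dead-cell DNA fluorescence in HepG2 cells treated with test compounds at 37 C; each time-point value comes from one kinetic series spanning 0, 8, 16, 24, 32 and 40 h.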
The nature of assay [4]: A CellTox Green Cytotoxicity Assay to monitor cytotoxicity in HepG2 cells - 32 hour (AID 1224883). Note: nearly all actives have a fitted effect of over 50% in size. Note: potency is the fitted concentration of half-maximal effect. The procedure, abridged: as §3
Assay [5] in a line: A CellTox Green Cytotoxicity Assay to monitor cytotoxicity in HEK293 cells - 8 hour (AID 1224884). Note: nearly all actives have a fitted effect of over 35% in size. The procedure, abridged: as §2
Assay [6] can be described thus: qHTS RealTime-Glo MT Cell Viability Assay in HepG2 cells - 16 hour (AID 1224885). Note: nearly all actives have a fitted effect of over 50% in size. The procedure, abridged: (§4)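 qHTS, HepG2, 600 cells/well, RealTime-Glo (NanoLuc + prosubstrate) added with cells; 5 h preincubation; DMSO compound addition; 37 C; luminescence at 0/8/16/24/32/40 h.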
Assay [7] is described as follows: qHTS RealTime-Glo MT Cell Viability Assay in HEK293 cells - 8 hour (AID 1224887). Note: top concentration of the series differs between compounds; nearly all actives have a fitted effect of over 50% in size. The procedure, abridged:
as §1

A short description of assay [8]: A CellTox Green Cytotoxicity Assay to monitor cytotoxicity in HEK293 cells - 16 hour (AID 1224888). Note: nearly all actives have a fitted effect of over 35% in size. The procedure, abridged: as §2
Assay [9] can be described thus: qHTS RealTime-Glo MT Cell Viability Assay in HepG2 cells - 0 hour (AID 1224889). Note: nearly all actives have a fitted effect of over 50% in size. The procedure, abridged: as §4
Assay [10] in a line: qHTS assay to identify small molecule antagonists of the estrogen receptor alpha (ER-alpha) signaling pathway using the BG1 cell line in the presence of 0.1 nM 17-beta-estradiol - cell viability counter screen (AID 1259241). Note: nearly all actives have a fitted effect of over 40% in size. Put shortly: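 Following 5 days in phenol red-free medium with charcoal-stripped serum, VM7Luc4E2 cells received test compounds alongside 0.1 nM 17beta-estradiol (final) at 37C for 22 hr. Live cells were then quantified via protease-substrate fluorescence.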

Assay [11] is described as follows: qHTS assay to identify small molecule antagonists of the androgen receptor (AR) signaling pathway using the MDA cell line in the presence of 0.5 nM R1881 - cell viability counter screen (AID 1259242). Note: nearly all actives have a fitted effect of over 45% in size. The procedure, abridged:
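Cells seeded at 3,000/well and allowed 5 hr at 37C, 0% CO2 before compound transfer and R1881 (0.5 nM final) addition; 16 hr later, live-cell protease fluorescence indicated cytotoxicity.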

Assay [12] addresses Estrogen receptor (Homo sapiens) (UniProt P03372). The experiment in a line: qHTS assay to identify small molecule antagonists of the estrogen receptor alpha (ER-alpha) signaling pathway using the BG1 cell line in the presence of 0.1 nM 17-beta-estradiol (AID 1259244). Note: nearly all actives have a fitted effect of over 50% in size. Put shortly: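 Luciferase signal from VM7Luc4E2 ERE-reporter cells, co-dosed with test compound and 0.1 nM final 17beta-estradiol for 22 h, read with ONE-Glo.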

Assay [13] is described as follows: qHTS assay to identify small molecule HDAC inhibitors (AID 1259364).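 Note: wild-type HCT-116 cells with endogenous class I/II HDAC activity; top concentration of the series differs between compounds; nearly all actives have a fitted effect of over 45% in size.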 Put shortly:
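HCT-116 wt cells, 1,500/well, overnight attach. Compounds (DMSO) 2 h, 37 °C. HDAC-Glo I/II, 30 min RT. Luminescence.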

Assay [14] in a line: qHTS assay to identify small molecule HDAC inhibitors - cell viability counter screen (AID 1259365). Put shortly: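 HCT-116 wild-type, overnight attachment; 2hr drug exposure, 37C; CellTiter-Glo luminescent ATP readout after 30min RT.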
Assay [15] in a line: A CellTox Green Cytotoxicity Assay to monitor cytotoxicity in HepG2 cells - 40 hour (AID 1224879). Note: nearly all actives have a fitted effect of over 40% in size. Note: potency is the fitted concentration of half-maximal effect. Put shortly: as §3
Assay [16] in a line: qHTS RealTime-Glo MT Cell Viability Assay in HEK293 cells - 24 hour (AID 1224886). The procedure, abridged: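 Assay medium contained NanoLuc luciferase plus cell-permeant prosubstrate, added with HEK293 cells at 600 cells/well. After 5 h at 37 C/5% CO2 compounds were added; plates stayed at 37 C for 40 h with serial luminescence reads.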
The nature of assay [17]: A CellTox Green Cytotoxicity Assay to monitor cytotoxicity in HepG2 cells - 8 hour (AID 1224890). Note: nearly all actives have a fitted effect of over 45% in size. Put shortly:
as §3

The nature of assay [18]: qHTS assay to identify small molecule phospholipidosis (PLD) inducers (AID 1259344; active = well fitted curve in the direction sought with a large enough effect; an effect the other way counts as inactive or inconclusive). Put shortly:
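Cells (HepG2, 900 per well) attach for 4 h, receive LipidTOX Red and compound together, incubate 24 h at 37 C, are fixed 30 min with paraformaldehyde/Hoechst, then imaged at one site per well.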

Assay [19] addresses Androgen receptor (Homo sapiens) (UniProt P10275). Nature of the assay: qHTS assay to identify small molecule antagonists of the androgen receptor (AR) signaling pathway using the MDA cell line in the presence of 0.5 nM R1881 (AID 1259243). Note: nearly all actives have a fitted effect of over 50% in size. The procedure, abridged:
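Luminescence from an AR/GR-responsive MMTV-luciferase construct in MDA-kb2 breast carcinoma cells, read 30 min after ONE-Glo, following 16 hr co-treatment with compounds and 0.5 nM R1881.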

Unmarked numbers belong to inactive results. Inconclusive results are not listed. Active and inactive are the calls of the source. Unless noted, calls come from the whole dose curve; as a rule, active = well fitted curve in the direction sought with a large enough effect in the repeat runs; inconclusive = weak or mixed curves; inactive = no such curve, though single readings can be large; an effect the other way counts as inactive or inconclusive.

Estrogen receptor (Homo sapiens), sequence (P03372 whole entry, looked up): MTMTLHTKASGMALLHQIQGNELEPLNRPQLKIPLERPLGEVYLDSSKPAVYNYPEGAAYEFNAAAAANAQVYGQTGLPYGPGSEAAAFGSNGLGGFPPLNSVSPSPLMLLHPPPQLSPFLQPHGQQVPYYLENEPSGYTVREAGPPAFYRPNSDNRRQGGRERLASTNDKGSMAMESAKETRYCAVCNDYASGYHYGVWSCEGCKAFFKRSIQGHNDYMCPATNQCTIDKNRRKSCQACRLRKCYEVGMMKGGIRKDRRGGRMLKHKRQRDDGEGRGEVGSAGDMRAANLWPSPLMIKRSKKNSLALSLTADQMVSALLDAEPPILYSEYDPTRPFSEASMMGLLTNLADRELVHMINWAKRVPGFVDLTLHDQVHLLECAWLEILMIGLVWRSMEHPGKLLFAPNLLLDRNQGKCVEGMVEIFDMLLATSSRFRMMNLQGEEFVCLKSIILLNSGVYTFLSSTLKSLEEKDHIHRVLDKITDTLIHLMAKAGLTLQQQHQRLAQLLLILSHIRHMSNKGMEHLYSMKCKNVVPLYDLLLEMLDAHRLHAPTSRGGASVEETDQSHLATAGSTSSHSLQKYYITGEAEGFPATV
Androgen receptor (Homo sapiens), sequence (P10275 whole entry, looked up): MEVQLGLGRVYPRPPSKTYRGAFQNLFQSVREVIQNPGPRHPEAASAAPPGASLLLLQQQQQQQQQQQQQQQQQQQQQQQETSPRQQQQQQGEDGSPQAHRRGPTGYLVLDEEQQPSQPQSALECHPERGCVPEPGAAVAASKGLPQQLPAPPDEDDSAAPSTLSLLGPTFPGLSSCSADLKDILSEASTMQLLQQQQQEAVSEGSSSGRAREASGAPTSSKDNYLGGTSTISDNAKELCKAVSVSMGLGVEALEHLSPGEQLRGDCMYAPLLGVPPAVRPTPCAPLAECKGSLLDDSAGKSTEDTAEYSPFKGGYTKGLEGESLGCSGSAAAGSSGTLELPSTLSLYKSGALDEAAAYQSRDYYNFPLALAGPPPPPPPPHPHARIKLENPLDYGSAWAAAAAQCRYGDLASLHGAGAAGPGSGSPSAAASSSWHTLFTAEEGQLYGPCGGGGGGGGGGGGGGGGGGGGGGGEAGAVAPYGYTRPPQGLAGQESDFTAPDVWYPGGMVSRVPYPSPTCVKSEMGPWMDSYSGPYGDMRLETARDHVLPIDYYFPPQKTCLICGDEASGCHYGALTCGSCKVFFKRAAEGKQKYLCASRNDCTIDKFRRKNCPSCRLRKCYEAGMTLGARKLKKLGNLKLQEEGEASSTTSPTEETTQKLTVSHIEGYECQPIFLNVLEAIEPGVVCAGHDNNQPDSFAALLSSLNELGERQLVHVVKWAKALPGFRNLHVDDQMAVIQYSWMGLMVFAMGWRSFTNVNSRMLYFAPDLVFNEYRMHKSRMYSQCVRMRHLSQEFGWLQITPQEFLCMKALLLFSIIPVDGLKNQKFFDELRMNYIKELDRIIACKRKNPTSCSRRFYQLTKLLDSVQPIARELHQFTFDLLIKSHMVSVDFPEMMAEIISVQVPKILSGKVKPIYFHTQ

Consider `Cc1cc(O)c(Cl)cc1C`, for which the Potency result in assay [1], in [2], in [3], in assay [5], in [8] and in [9] was “inactive” in each case. Further, in assay [13], the Potency entry was “inactive”. Further, the Potency in [4] is 49 µM (active). Moreover, the molecule was classed as inactive in assay [6], in assay [7], in assay [10], in assay [11], in assay [12] and in assay [14].
Turning to `CCCC[O][Al]([O]CCCC)[O]CCCC`, the Potency entry in [15], in assay [1], in assay [2], in [3], in [4] and in [5] was “inactive” in each case. For the same molecule, the Potency result in assay [8], in assay [9], in assay [17] and in [13] was “inactive” throughout. Further, the molecule was classed as inactive in [16], in [7], in assay [10], in assay [11] and in assay [14].
As to `CCCCN1C(=O)c2ccccc2C1=O`, the Potency result in assay [1], in assay [2], in assay [3], in assay [5], in assay [8] and in assay [9] was “inactive” in each case. For the same molecule, the Potency entry in [17] and in assay [13] was “inactive” each time. In addition, the outcome in assay [16], in assay [7], in assay [10], in assay [11] and in assay [14] was inactive.
For the molecule `C=CCON/C(CCC)=C1\C(=O)CC(C)(C)C(C(=O)OC)=C1O`, the Potency entry in assay [2], in [3], in assay [5], in assay [8], in [9] and in assay [17] was “inactive” throughout. Besides, the Potency entry in assay [13] is “inactive”. Besides, the result in assay [16], in [7], in assay [10], in [11] and in assay [14] was inactive.
Take `N=C(N)N`: the Potency result in [15], in [2], in [3], in assay [4], in assay [8] and in assay [9] was “inactive” in each case. In addition, the Potency result in [17], in assay [18] and in [13] was “inactive” throughout. The outcome in assay [16], in [7], in assay [10], in assay [11] and in assay [14] was inactive.
In the case of `O=S(=O)(O)c1cc(I)c(O)c2ncccc12`, the Potency result in assay [1], in assay [2], in assay [3], in assay [4], in assay [5] and in assay [8] was “inactive” in each case. For the same molecule, the Potency entry in assay [9], in assay [17] and in assay [18] was “inactive” each time. Moreover, the outcome in assay [6], in assay [7], in assay [10], in assay [11] and in assay [14] was inactive.
`CN(C)c1ccncc1`: the Potency result in assay [15], in assay [1], in assay [2], in assay [3], in assay [4] and in [5] was “inactive” in each case. Moreover, the Potency entry in assay [8], in assay [9], in assay [17] and in [13] was “inactive” throughout. Moreover, the molecule was called inactive in assay [16], in assay [7], in assay [10], in assay [11], in [12] and in assay [14].
Regarding `Cc1cc(N)no1`, the Potency result in [15], in assay [1], in assay [2], in assay [3], in assay [4] and in assay [5] was “inactive” in each case. Moreover, the Potency result in assay [8], in [9], in assay [17] and in assay [13] was “inactive” each time. Moreover, the outcome in assay [16], in assay [7], in [10], in assay [11] and in [14] was inactive.
With `CC(C)(C)NCC(O)COc1cccc2c1CCC(=O)N2` (stereo unspecified), the Potency entry in assay [1], in assay [2], in assay [3], in assay [4], in assay [5] and in assay [8] was “inactive” in each case. In addition, the Potency result in assay [9], in [17], in [19], in assay [18] and in assay [13] was “inactive” in each case. In addition, the outcome in [6], in assay [7], in assay [10], in assay [11] and in [14] was inactive.
For the molecule `O=C(O)CCC(=O)Nc1ccc(S(=O)(=O)Nc2nccs2)cc1`, the Potency entry in assay [1], in assay [2], in assay [3], in assay [5], in assay [8] and in [9] was “inactive” each time. Further, the Potency result in assay [18] and in [13] was “inactive” each time. Further, the result in [6], in assay [16], in assay [7], in assay [10], in [11] and in [14] was inactive.
As to `CCCCNCC`, the Potency entry in assay [15], in [2], in assay [3], in assay [4], in assay [5] and in assay [8] was “inactive” in each case. Further, the Potency entry in assay [9], in assay [17] and in assay [13] was “inactive” throughout. For the same molecule, the call in assay [6], in assay [16], in assay [7], in assay [10] and in assay [11] was inactive.
As for `Cc1nnc(C(=O)NC(C)(C)c2nc(C(=O)NCc3ccc(F)cc3)c(O)c(=O)n2C)o1`, the Potency entry in assay [15], in assay [1], in [2], in assay [3], in [4] and in assay [5] was “inactive” in each case. Further, the Potency result in assay [8], in assay [9], in assay [17], in [18] and in [13] was “inactive” throughout. Besides, the molecule was called inactive in [7], in assay [10], in assay [11] and in assay [14].
Consider `CCCCCCCCOCCC#N`, for which, in assay [15], the Potency was 15.5 µM (active). In addition, the Potency result in assay [2], in assay [3], in assay [5], in assay [8], in assay [9] and in assay [17] was “inactive” each time. Besides, the Potency result in [13] was “inactive”. Further, the molecule was called inactive in assay [16], in [7], in assay [10], in assay [11] and in [14].
For `CN1CCN(C(=O)C2CCCCC2)CC1`, the Potency result in assay [15], in assay [2], in assay [3], in assay [4], in assay [5] and in assay [8] was “inactive” each time. Besides, the Potency result in assay [9], in assay [17], in assay [18] and in [13] was “inactive” in each case. The molecule was called inactive in assay [6], in assay [16], in assay [7], in assay [10], in assay [11] and in assay [12]. The outcome in assay [14] was inactive.
As for `CCN(CC)CC(=O)Oc1ccc(NC(C)=O)cc1`, the Potency result in assay [15], in assay [1], in assay [2], in [3], in [4] and in assay [5] was “inactive” throughout. Moreover, the Potency result in assay [8], in [9], in [17] and in assay [19] was “inactive” each time. Moreover, the call in assay [6], in assay [10], in [11] and in assay [14] was inactive.
As for `NC(=O)CC[C@@H](N)C(=O)O`, the Potency result in assay [15], in assay [1], in assay [2], in assay [3], in assay [4] and in assay [5] was “inactive” in each case. Also, the Potency entry in [8], in assay [9], in [17], in assay [18] and in assay [13] was “inactive” each time. The outcome in assay [6], in assay [7], in assay [10], in assay [11] and in assay [14] was inactive.
`COc1cc(NS(=O)(=O)c2ccc(N)cc2)ncn1`: the Potency entry in assay [15], in [1], in [2], in assay [3], in [4] and in assay [5] was “inactive” each time. Further, the Potency entry in [8], in assay [9], in assay [18] and in assay [13] was “inactive” each time. The result in [6], in assay [16], in assay [7], in [10], in assay [11] and in assay [14] was inactive.
As for `CCCC(=O)C(CC)Sc1ccoc1C` (stereo unspecified), the Potency result in assay [1], in [3], in assay [5], in assay [8], in assay [17] and in [19] was “inactive” in each case. In addition, the Potency result in [13] is “inactive”. Further, the molecule was called inactive in assay [16], in assay [7], in [10], in assay [11], in assay [12] and in [14].
